# Experimental data as given in PubChem BioAssay (NCI).
# This is part of a sample that, as a whole, favours compounds with a hit. Of some 79,000 tested, about 15% had one in any assay. Values without a mark were called inactive. Active and inactive are the calls of the source. Cut-off read from the data, not from the text of the source: active = growth inhibition above about 70%; inactive = the rest.
# Experiment: NCI Yeast Anticancer Drug Screen. Data for the rad50 strain (AID 155);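 note: 0% = growth of vehicle-only cultures of the same strain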
# Details: S. cerevisiae rad50 strain growth inhibition; at 50.0 µM; hits give high values
# Method in brief: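 Yeast carrying a defined DNA repair defect were exposed to test compounds, and growth was compared with vehicle-treated controls to give percent inhibition.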
row,Compound,growth inhibition
1,Clc1nc(N2CCOCC2)c2[nH]cnc2n1,-5.9%
2,COc1ccc(/C=N/Nc2nc(C)c(C)s2)cc1,30.9%
3,c1cc2c3c(c1)ccc1cccc(c13)CC2,4.45%
4,COC(=O)C(Cc1c[nH]c2ccccc12)NP(=O)(O)OCC1OC(n2cc(F)c(=O)[nH]c2=O)CC1O (stereo not given),-31.4%
5,Cc1cc(C)c(NC(=O)C(Br)C(Br)c2ccccc2)c(C)c1 (stereo not given),11.6%
6,O=c1c2ccccc2nnn1OCc1ccccc1,24.5%
7,O=C(Nc1ccc([N+](=O)[O-])cc1)OCc1ccccc1,-14.1%
8,O=C(/C=C/CC(O)(c1ccccc1)c1ccccc1)Nc1ccccc1Cl,-15.2%
9,SC1c2ccccc2-c2ccccc21,30.1%
10,NCCNCCCCCCCCCCCCOS(=O)(=O)O,-32.8%
11,O=C1OC2C(Cl)C3CC1C2C3 (stereo not given),-12.2%
12,CC1(C)COC(c2ccc3ccccc3c2)OC1,26%
13,CCc1ccccc1NOC,7.65%
14,O=C1CNS(=O)(=O)N1,-18.9%
15,CC1(C)OP2(O)(OC(C)(C)c3ccccc32)c2ccccc21,31.1%
16,COc1ccc(/C=C(\Cl)c2ccc(OC)cc2)cc1,-2.9%
17,CC1S(=O)(=O)OCCCOS1(=O)=O,-22.8%
18,CCc1cc(O)cc(C)c1Cl,55.1%
19,O=S(=O)([O-])c1ccc2c(c1)-c1nc-2nc2[n-]c(nc3nc(nc4[n-]c(n1)c1ccc(S(=O)(=O)[O-])cc41)-c1cc(S(=O)(=O)[O-])ccc1-3)c1ccc(S(=O)(=O)[O-])cc21.[Cu+2].[Na+],-13.7%
20,CCOC(=O)Nc1cc(Cl)c2nnn(C(=O)OCC)c2n1,95.8% (active)

row,Compound,growth inhibition
1,CC1CNC(=O)NC1=O.O.O.[NH2-].[NH2-].[Pt+4] (stereo not given),7.55%
2,O=C1NC(c2ccccc2)(c2ccccc2)C(=O)N1CNc1ccccn1,-0.4%
3,COC(=O)C1(CC(=O)/C=C/c2ccccc2)NC(=S)NC(=O)C1C#N (stereo not given),15.7%
4,CCC(C)C(CC)C(=O)N(C)C(=O)N(C)C(C)=O (stereo not given),-19.2%
5,Cc1cc(O)c(C(C)C)cc1N=Cc1ccccc1O,-38.4%
6,CCc1cccc(Nc2ccccc2C(=O)O)c1,42%
7,CC(C)c1sc([S-])n[n+]1-c1ccccc1,10.2%
8,Cc1cnc2cccc(C)c2c1Cl,-29.5%
9,c1ccc(CCc2ccccn2)nc1,22.9%
10,O=C1CC(O)C2C(=O)c3c(c(Cl)c4ccccc4c3O)C(=O)C2C1 (stereo not given),12.1%
11,CCOC(=O)CC1CC2c3cc(OC)c(OC)cc3CCN2CC1CC (stereo not given),3.1%
12,Cc1cc(=O)oc2cc3c(cc12)Oc1ccccc1O3,-6.85%
13,COC(=O)C(C(=O)C(=O)Nc1cccc(O)c1)c1nc2ccc(Cl)cc2[nH]c1=O (stereo not given),-19%
14,CC(=O)SC12CCCN1C(=O)C1(SC(C)=O)CCCN1C2=O (stereo not given),40.5%
15,CCCCCCN(CCCCCC)CC(O)c1c(Cl)ccc2ccccc12 (stereo not given),99.1% (active)
16,CC(=O)Nc1cc(C)ccn1,1.2%
17,Cn1c(=O)c2c(ncn2CN2CCN(Cn3cnc4c3c(=O)n(C)c(=O)n4C)CC2)n(C)c1=O,2.75%
18,Nc1cccc(SC2CC(=O)N(c3ccc4c(c3)OCO4)C2=O)c1 (stereo not given),90.4% (active)
19,O=S(=O)(c1cnccc1N1CCN(CCO)CC1)N1CCCC1,6.4%
20,CCCCCCCCCCCCCCCc1cc(OC)ccc1S(=O)(=O)O,22.6%
